Pol beta inh: inhibitors of human DNA polymerase beta. AID 485314. 340,000 tested, 1.3% active. Potency, µM (top dose mostly 114 µM), without a hit: top-dose activity change, negative = inhibition, hits mostly inhibitors. Pol beta primer extension/strand displacement, fluorescence kinetic; note: % is set by controls: 0 for no effect and ±100 for the full control effect
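Pol beta (10 nM) was preincubated with compound for 15 min at room temperature. The reaction was then started with 50 nM substrate and read immediately and after a further 10 min at room temperature.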
Pol iota inh: DNA polymerase iota (human) inhibition; 390,000 tested, 1% active; Potency, µM (highest dose often 115 µM), without a hit: at the highest dose activity, negative = inhibition, actives largely listed as inhibitors; AID 588590; Pol iota fluorescent replication assay, 10 min
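Pol iota at 10 nM preincubated 15 min with compounds at room temperature; reaction started with fluorescent substrate, 50 nM final. Fluorescence read kinetically at 0 and 10 min; buffer-only wells as negative control.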
Pol kappa inh: blocks human DNA polymerase kappa activity | Q9UBT6 | purified Pol kappa, fluorescent DNA synthesis assay, 10 min | Potency, µM (highest dose often 107 µM), without a hit: top-dose activity, negative = inhibition, actives largely listed as inhibitors | 400,000 tested, 0.53% active; note: % is set by controls: 0 for no effect and ±100 for the full control effect
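Pol kappa 10 nM + cpd, 15 min RT; start w/ substrate 50 nM final; fluorescence kinetic read, 0 and 10 min. Neg ctrl: buffer, no enzyme.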
POLH inh: DNA polymerase eta (human) inhibition; Q9Y253; recombinant Pol eta, fluorescent DNA replication assay; Potency, µM (doses to about 114 µM), without a hit: top-dose activity change, negative = inhibition, hits mostly inhibitors; 390,000 tested, 1.2% active; note: % is set by controls: 0 for no effect and ±100 for the full control effect
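Pol eta (10 nM) was preincubated with compounds for 15 min at room temperature, after which fluorescent replication substrate (50 nM final) was added to start the reaction. Fluorescence was read kinetically at 0 and 10 min.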
WRN helicase inh: WRN helicase (human) inhibition. Q14191. WRN helicase unwinding, fluorescent forked duplex, kinetic. Potency, µM (titrated, usually from 114 µM), for inactives: at the highest dose activity change, negative = inhibition, actives largely listed as inhibitors. 360,000 tested, 0.46% active; note: % is set by controls: 0 for no effect and ±100 for the full control effect; nearly all actives have a fitted effect of over 55% in size
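Kinetic red-fluorescence monitoring (525/598 nm) tracks WRN helicase activity after 100 nM fluorophore-quencher forked duplex and 2 mM ATP are added to 20 nM enzyme pretreated 15 min at room temperature with compound.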
* marks the source's active call; other numbers are inactive results; ? = inconclusive; nt = not tested or not shown; [ ] = dose if it differs, or a comment. An excerpt weighted towards active compounds, which were near 2.3% of everything screened. Calls come from the whole dose curve; as a rule, active = well fitted curve in the direction sought with a large enough effect; inconclusive = small, poorly fitted or top-dose-only effect, or another doubt; inactive = no such curve, though single readings can be large; an effect the other way counts as inactive or inconclusive. Potency is the fitted concentration of half-maximal effect.

SMILES	Pol beta inh	Pol iota inh	Pol kappa inh	POLH inh	WRN helicase inh
Cc1ccc(C)c(NC(=O)CSc2ncnc3nc[nH]c23)c1	8%	?	5%	-1%	0%
Cc1nc(SCC(=O)NC(=O)NCc2ccco2)nc(C)c1C	18µM*	?	-14%	-21%	-12%
COc1cc(/C=N/Nc2nncn2N)ccc1OCc1c(C)no[n+]1[O-]	4%	7.1µM*	-29%	-7%	-2%[11.6 µM]
Cn1nnnc1SCC1=C(C(=O)O)N2C(=O)[C@@H](NC(=O)[C@H](O)c3ccccc3)[C@H]2SC1	10µM*	3.2µM*	1.6µM*	1.3µM*	25µM*
O=C(COC(=O)c1cccc(Br)c1)NCc1ccco1	nt	25µM*	?	79µM*	?
Cc1occc1C(=O)N1CCN(c2ccc([N+](=O)[O-])cc2)CC1	40µM*	?	-5%	-1%	3%
Cc1ccccc1NC(=O)CSc1nnc(-c2ccco2)c(-c2ccco2)n1	14µM*	10µM*	32µM*	50µM*	40µM*
O=S(=O)(Nc1cccc2cccnc12)c1cccs1	nt	29%	-11%	nt	nt
Cc1c(NC(=O)C2CC=CCC2C(=O)O)c(=O)n(-c2ccccc2)n1C (centres undefined)	25µM*	-6%	-14%	?	-6%[11.6 µM]
CCOC(=O)/C=C1/N(C)c2ccccc2C1(C)C	-2%	10%	-23%	0%	-10%
CC(C)Cn1c(SCc2nnc(-c3cccs3)o2)nc(O)cc1=O	-6%	25µM*	-42%	?	-7%[57.1 µM]
CN(C)CC(C(=O)c1ccccc1)c1ccccc1 (centres undefined)	2%	32µM*	-1%	-15%	?
CNC(=O)c1c(NC(=O)c2nc3ccccc3s2)sc2c1CCC2	45µM*	nt	nt	nt	nt
O=S(=O)(Nc1cc(Sc2cccc3cccnc23)c(O)c2ccccc12)c1ccc(F)cc1	10%	?	-13%	-3%	22µM*
Cc1cc(C)nc(NC(=O)c2ccc([N+](=O)[O-])o2)n1	-27%	71µM*	-34%	?	-10%
Nc1ccccc1Oc1ccccc1	nt	nt	3%[60.1 µM]	nt	nt
Cc1ccc(Cn2c(=S)[nH]c3ccc(N4CCOCC4)cc3c2=O)o1	6%	14µM*	?	-21%	?
CCC(C)S(=O)(=O)c1oc(-c2cccs2)nc1S(=O)(=O)c1ccccc1 (centres undefined)	7%	?	-31%	-20%	nt
CC1CCN(S(=O)(=O)c2ccc(NC(=O)CN3CCCC3)cc2)CC1	-27%	136%	6%	-21%	-5%
CC(C)Oc1ccc(-c2nc(-c3cccnc3)no2)cc1	nt	18%	-4%	nt	nt
Cc1ccc(OCCCCn2c(CCNC(=O)C3CCCCC3)nc3ccccc32)cc1	nt	13%	-18%	nt	nt
CCOC(=O)c1cccc(NC(=O)c2cncc(Br)c2)c1	4%	89µM*	79µM*	2%	0%[11.6 µM]
Cc1cc(Cl)ccc1OCC(=O)Nc1cccc(-c2nc3ccccc3o2)c1	nt	-4%	-8%	nt	nt
COc1cccc(-c2cc(C(=O)Nc3cnn(Cc4ccc(F)cc4)c3)no2)c1	37%	100µM*	-21%	-12%	-13%
Cc1ccc(C2C(C#N)=C(N)Oc3n[nH]c(-c4ccccc4)c32)o1 (centres undefined)	21%	-13%	-8%	?	?
COCCNc1ncnc2ccc(-c3ccccc3OC)cc12	nt	nt	5%[60.1 µM]	nt	nt
S=c1ncc2n[nH]nc2[nH]1	nt	-21%	0%	nt	nt
CCS(=O)(=O)N1CCCc2cc(C(=O)Nc3cc([N+](=O)[O-])ccc3C)ccc21	-1%	-20%	-14%	-8%	nt
COc1ccc(Cl)cc1NC(=O)c1c(NCc2cccs2)sc2c1CCCC2	?	-8%	-9%[60.1 µM]	50µM*	nt

Compound activity from PubChem.
